Shown are actives, neighbours in structure and some others; about 1.4% of the full set was active somewhere.
MbtI inh: inhibitors of Mycobacterium tuberculosis siderophore enzyme MbtI; 0.89% of 100,000 active; AID 493033; purified MbtI enzyme, fluorescence intensity read-out; inhibition, % (no concentration beside the values); in the data active means inhibition mostly above about 56%, no sharp cut-off; inactive means mostly below about 77%
Polio RdRp inh: inhibitors of poliovirus RNA polymerase binding and polymerization; P03300; poliovirus polymerase elongation, fluorescence polarization; active compounds read low; % elongation, % (compound at 16.7 µg/mL); 0.66% of 150,000 active; AID 588519; in the data active means % elongation below about 90%
AID504770: E. coli YBA685 growth inhibition, screen for V. cholerae RctB inhibitors; E. coli YBA685 rctB-dependent plasmid, OD600 growth, 3 h; active compounds read low; z-score (test concentration not listed); 0.27% of 130,000 active; AID 504770; in the data active means z-score below about -2, passing the limit was not always enough
MenB inh: Mtb MenB enzyme inhibition; inhibition, % (no concentration beside the values); 0.43% of 100,000 active; P9WNP5; MenB enzyme assay, absorbance read-out; AID 540299; in the data active means inhibition above about 21%, passing the limit was not always enough
Target sequence (P9WNP5 whole entry, looked up): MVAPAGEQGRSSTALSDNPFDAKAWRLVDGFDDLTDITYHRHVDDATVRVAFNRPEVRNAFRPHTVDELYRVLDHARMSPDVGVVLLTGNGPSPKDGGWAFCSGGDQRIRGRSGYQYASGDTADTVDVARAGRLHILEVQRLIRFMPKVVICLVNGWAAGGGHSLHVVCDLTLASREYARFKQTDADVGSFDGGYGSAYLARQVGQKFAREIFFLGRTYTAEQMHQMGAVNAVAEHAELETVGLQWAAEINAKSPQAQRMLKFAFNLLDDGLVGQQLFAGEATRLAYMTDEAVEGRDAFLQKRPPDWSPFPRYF
Active calls of the source: *; . = no result given.

SMILES | MbtI inh | Polio RdRp inh | AID504770 | MenB inh
COc1ccc(CN2COc3ccc4c(oc(=O)c5ccccc54)c3C2)cc1OC | . | 100 | . | .
COC(=O)c1ccc(CSc2nnc(Cc3cccs3)n2C2CCCCC2)o1 | -8 | 109 | -0.75 | -8
Cc1cc(N)cc(C(=O)O)c1O | 10 | 99 | 1.2 | 37*
CCOC(=O)c1c(NC(=O)c2cc(-c3cccc(Cl)c3)on2)sc(C)c1C | . | 96 | . | .
COc1ccc2[nH]c(=O)c(CN(CCO)S(=O)(=O)c3ccc(Cl)c(C(F)(F)F)c3)cc2c1 | 23 | 100 | 1 | 33*
CCN(CC)c1ccc(N=Cc2ccc3ccccc3n2)cc1 | . | 143 | 2.4 | -10
O=c1[nH]cnc2sc3c(c12)CCCC3 | 29 | 101 | 1.2 | 34*
Cc1cccc(-c2nsc(SCC(=O)N3CCCCC3)n2)c1 | 49 | 102 | 0 | 6
CC(C)N=C(N)/N=C(\N)Nc1ccc(Cl)cc1 | -16 | 99 | . | 0
Brc1ccc(OCCSc2ncccn2)cc1 | -5 | 104 | -0.5 | .
COc1cccc2c1Oc1ncccc1N(C(=O)CCC(=O)NC1CCCCC1)C2 | -12 | 103 | -0.8 | -13
Cc1ccc(NC(=O)CSc2nc(C)cc(C)c2C#N)cc1 | 3 | 98 | 1 | 40*
O=C(O)c1ccc(NNC(=S)NC2CC2)cc1 | 16 | 99 | -0.45 | -11
Cc1cc(S(=O)(=O)NCC(C)C)ccc1OCC(N)=O | -10 | 100 | -2.5 | 5
O=C(Nc1ccc2[nH]c(=O)[nH]c2c1)NC1CCCCC1 | 3 | 90* | 0.1 | 21
COC(=O)c1ccc(/C=C/C(=O)OCC#N)cc1 | 1 | 88* | 0.4 | 3
CCOc1ccc(C2=C(C(=O)CC)Sc3nncn3N2C(=O)CC)cc1 | . | 82* | . | .
O=C(Sc1ccc(Cl)cc1)c1cnn(-c2ccccc2)c1C(F)(F)F | 54* | 105 | -0.3 | -21
N#Cc1oc2ccccc2c1NC(=O)CSc1nnc(-c2ccccc2)n1Cc1ccco1 | 84 | . | -0.7 | 39*
FC(F)(F)c1ccc(=S)[nH]c1 | 93* | 111 | -0.15 | -43
CN(CCCn1cnc2c([nH]c3ccc(Cl)cc32)c1=O)C1CCCCC1 | -5 | 103 | 0.25 | -6
CC1CCCCC1NC(=O)COC(=O)c1ccc(Cl)c(S(N)(=O)=O)c1 (stereo unspecified) | -3 | 105 | -3* | -1
CC1C(=O)NN=C1C(=O)N/N=C\c1cccnc1 (stereo unspecified) | 37 | 99 | 0.25 | 35*
S=c1[nH]nc(NCCc2ccc(Cl)cc2)s1 | . | . | -0.15 | .
CCC(=O)c1cc(Cl)ccc1O | -3 | 103 | -0.2 | -3
SMILES | MbtI inh | Polio RdRp inh | AID504770 | MenB inh
NC(=O)c1c(N)sc2c1CCCCC2 | 32 | 78* | -1.3 | -36
Cc1ccc(S(=O)(=O)N2CCN(Cn3nc(C)sc3=S)CC2)c(C)c1 | 68* | 106 | 1.5 | 15
CCCNC(=O)Nc1cn(CC(C)C)c(=O)c2ccccc12 | 120 | 16* | -0.9 | 1
Nn1c(Cc2ccccc2)nc2sc3c(c2c1=O)CCCC3 | -3 | 98 | 0.5 | -7
O=C1c2ccccc2-c2n[nH]c3cccc1c23 | 2 | 99 | -0.6 | -13
O=S1(=O)N=C2CCCCCN2C(c2ccc(Br)cc2)N1 (stereo unspecified) | -4 | 22* | -0.15 | 4
COc1cc2c(cc1OC)CC(C(=O)O)NC2 (stereo unspecified) | -2 | 103 | 1 | 32*
N#Cc1nccnc1S(=O)(=O)c1cccs1 | . | . | -7.8* | .
CCOC(=O)c1ccc(-n2c(O)c(/C=N/N3CCOCC3)c3ccccc3c2=O)cc1 | -3 | 103 | -0.5 | -15
CSC(=S)N(c1ccccc1)c1ccccc1 | -7 | 102 | 0.45 | .
Cc1ccc(N=NN(C)C)cc1 | . | . | -6.7* | .
CC1=CC(=O)C=C(C)C1=NS(=O)(=O)c1ccccc1 | 96* | 103 | 2 | -11
COc1ccc(/C=N/n2cnnc2)cc1 | 11 | 103 | 0.5 | -2
Clc1nc2ccc3nsnc3c2nc1Cl | 88 | 42* | -0.05 | 11
COc1ccc(CCN2COc3ccc4c5c(oc4c3C2)C(=O)c2ccccc2C5=O)cc1OC | 2 | 98 | 0.1 | -13
O=C(CN1CCCC1)Nc1cc(C(F)(F)F)cc(C(F)(F)F)c1 | . | . | -0.1 | .
COc1ccc(SS(=O)(=O)c2ccc(OC)c(NC(C)=O)c2)cc1NC(C)=O | 91* | 102 | -0.5 | -17
C=Cc1c(S(C)(=O)=O)sc(C(=O)NC)c1C | . | . | -0.35 | .
O=C(Oc1nsnc1N1CCOCC1)c1ccccc1 | . | 47* | -1.2 | -6
CC1=CC(=O)C(CCOCCC2=CC(=O)C(C)=CC2=O)=CC1=O | 100* | 101 | 0.75 | -4
O=C(N/N=C/c1ccc(O)c(O)c1O)c1cccc(S(=O)(=O)Nc2ccccc2Cl)c1 | 55* | 103 | 1.4 | -2
COc1ccc(Cl)cc1NC(=O)c1c(NCc2sccc2C)sc2c1CCCC2 | . | 70* | . | .
COc1ccccc1NC(=O)COc1ncnc2ccccc12 | 4 | 104 | -0.2 | 11
COC(=O)CC1(O)c2ccccc2C(=O)N1Cc1ccccc1 (stereo unspecified) | . | . | -0.6 | .
O=C1OCCN1/N=C/c1ccc([N+](=O)[O-])o1 | 8 | 98 | -4.3* | 2
SMILES | MbtI inh | Polio RdRp inh | AID504770 | MenB inh
CC1Cc2cc(S(N)(=O)=O)ccc2N1Cc1cc(Cl)cc2c1OCOC2 (stereo unspecified) | -4 | 105 | -0.45 | -12
Cc1c(-c2nc(-c3ccccc3)no2)nnn1-c1ccc(F)c(Cl)c1 | . | 81* | . | .
Cc1ccc(S(=O)(=O)N(CCO)Cc2cc3cc(C)c(C)cc3[nH]c2=O)cc1 | 32 | 102 | 0.15 | 17
O=C(Cc1ccc(Cl)cc1)Nc1cccc(-c2nc3cc4ccccc4cc3[nH]2)c1 | 108 | 101 | -0.35 | -34
Cc1ccc(S(=O)(=O)/N=C2/C=C(Sc3ncn[nH]3)C(=O)c3ccccc32)cc1 | 88* | . | -0.5 | .
CN(Cc1nc2ccccc2c(=O)n1CC(N)=O)C1CCCCC1 | 3 | 102 | -0.7 | 5
CCc1cc(Br)ccc1NC(C)=O | . | . | -2.7* | .
CCOC(=O)CC(=O)c1ccccc1 | 16 | 107 | -0.85 | 34*
COc1ccc(NC(=O)c2sc(=S)n3c2[nH]c(=O)c2ccccc23)cc1 | 94* | 102 | 0.85 | -48
O=C1COc2ccc(-c3csc(-n4nccc4C(F)(F)F)n3)cc2N1 | 14 | 87* | -0.2 | -23
C/C(CCc1oc2ccc(Br)cc2c1-c1ccc(C)o1)=N\O | 21 | 103 | 0.2 | -33
Cc1ccc(C2=NN=C(NC(=O)CSc3nnc(C)s3)SC2)cc1 | 84* | 99 | -0.8 | 8
CCN(CC)C(=O)c1ccc(Oc2ccc(C(=O)N(CC)CC)cc2)cc1 | . | . | -0.4 | .
COC(=O)c1cc(-c2ccc(Cl)cc2)on1 | . | 101 | -0.4 | 26
CC(/C=C/c1ccccc1)=N\n1c(C)cc(C)c(C#N)c1=O | 8 | 105 | 0.45 | -4
CC1=CC(C)=NC2Nc3c(C)cc(C)cc3C(=N)C12 (stereo unspecified) | 52 | 86* | 0.05 | -279

From PubChem
